In the supplement of paper PMC10933113:
± gives the uncertainty stated by the source.

These molecules were tested on THP-1 (assay: CD86 surface expression induction over DMSO control (% over DMSO); higher = stronger dendritic cell activation). Details: exposure time: 24 h.
Protocol: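 hCLAT-like CD54 and CD86 surface expression on THP1 cells after 24 h exposure at a single concentration (highest non-cytotoxic concentration, or 100-200 µM if not cytotoxic). Flow cytometry (iQue) was run on 5,000 live cells.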

SMILES	CD86 surface expression induction
CCCSS/C(CCO)=C(/C)N(C=O)Cc1cnc(C)nc1N [Prosultiamine] (10 µM)	-13 ± 4.4
O=C1c2ccccc2C(=O)C1c1ccc2ccccc2n1 [D & C Yellow II] (10 µM)	-14.2 ± 7.4
CC(C)CC(NC(=O)OCC1c2ccccc2-c2ccccc21)C(=O)O (stereo in doubt) [N-(9-Fluorenylmethoxycarbonyl)-L-leucine] (100 µM)	-11.4 ± 2.7
O=C(O)CCCCCCCCC(=O)O [Decanedioic acid] (200 µM)	-3.64 ± 3
COc1ccc2cc(CCC(C)=O)ccc2c1 [Nabumetone] (100 µM)	-3.23 ± 4.6
Nc1ccc2cc3ccccc3cc2c1 [2-Aminoanthracene] (200 µM)	-10.7 ± 9.7
CCC1OCC(COc2ccc(Oc3ccccc3)cc2)O1 (centres undefined) [Diofenolan] (10 µM)	-18.9 ± 5.4
C=C1CC[C@H](O)C/C1=C/C=C1\CCC[C@]2(C)[C@@H]([C@H](C)/C=C/[C@H](C)C(C)C)CC[C@@H]12 [Ergocalciferol*] (100 µM)	74 ± 130
[Cl][Bi]([Cl])([c]1ccccc1)([c]1ccccc1)[c]1ccccc1 [Triphenylbismuthine dichloride] (10 µM)	53 ± 6.3
